Experimental data from PubChem BioAssay AID1863 (Southern Research Specialized Biocontainment Screening …, 2009).
The whole screen tested about 300,000 compounds, of which about 480 (0.16%) were called active.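 The calls were made as follows: active = inhibition over 29.93%, a cutoff 3 SD above the screen mean, later confirmed by dose response; inconclusive = inhibition over 29.93% but no dose response follow-up; inactive = inhibition at most 29.93% or unconfirmed.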 Not all results are given here. Entries with a potency or affinity are not part of this list.

Experiment: inhibitors of PhoP regulon expression, primary screen, Salmonella Typhimurium, GFP reporter (AID 1863);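 also: 0% = low Mg2+ inducing control and 100% = high Mg2+ repressing control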
Details: S. Typhimurium PhoP-regulated promoter GFP reporter, 4 h; at 50 µM; hits give high values

inhibition, inactive:
CC(C)(C)c1ccc(OCCNCc2ccccc2)cc1 -2.16%
C[N+](C)(CCOc1ccccc1)Cc1ccccc1 (tested in a mixture with another compound) -8.86%
Cc1cc(C(C)(C)C)ccc1OCCOCCN1CCCC1 3.82%
Cc1cc(C(C)(C)C)ccc1OCCN(C)C -7.47%
Cc1ccccc1CSc1nnc(-c2ccncc2)n1C 1.82%
COc1ccccc1C(=O)NCCC(=O)NC(C)c1ccc(-n2ccnc2)cc1 (configuration not stated) 9.9%
CCCCCC[N+](C)(C)CCSSCC[N+](C)(C)CCCCCC -6.44%
C[N+](C)(C)CCCCCC[N+](C)(C)C -9.93%
C#CC[N+](C)(C)CCCCCCCCCC 8.05%
C[N+](C)(C)CCCCCCCCCC[N+](C)(C)C -6.25%
CCN(CC)CCCNC(=O)c1c(O)c2cc(F)cc3c2n(c1=O)C(C)CC3 (configuration not stated) 8.52%
CC1CCc2cc(F)cc3c(O)c(C(=O)NCCN(C)C)c(=O)n1c23 (configuration not stated) 2.46%
CN1CCN(c2c(F)cc3c(=O)c(C(=O)O)cn4c3c2SCC4)CC1 -8.39%
O=C(c1cncc(Br)c1)N1CCN(S(=O)(=O)c2ccccc2C(F)(F)F)CC1 -1.26%
Cc1ccc(C(=O)N/C(=C\c2cccnc2)C(=O)N2CCCC2)cc1 -6.95%
Cc1ccc(C2=Nc3ccccc3NC(C)(c3ccc(C)o3)C2)o1 (configuration not stated) -5.88%
Cc1nnsc1S(=O)c1ccc(Cl)c(Cl)c1 (configuration not stated) 3.99%
N#Cc1ccccc1CSCCNC(=O)Cc1c(F)cccc1Cl -5.66%
COc1cccc(Cn2c(C3CC3)nc3ccc(NC(=O)c4ccco4)cc3c2=O)c1 -9.67%
Cc1ccc(-c2nn(-c3ccccc3)cc2CSC(=N)N)cc1 2.16%
O=C(O)Cc1cn(-c2ccccc2)nc1-c1ccccc1 -1.05%
OCc1cn(-c2ccccc2)nc1-c1ccc(-c2nn(-c3ccccc3)cc2CO)cc1 14.7%
OCc1cn(-c2ccccc2)nc1-c1ccc(Br)cc1 -1.5%
CC1=Nn2c(nc3sc4c(c3c2=O)CCCC4)SC1 -2.64%
Cc1cnc(NC(=O)c2ccncc2)s1 1.84%
C=CCOC(=O)C1=C[C@@H](c2ccc(Br)cc2)[C@H](CCCO)[C@@H](OCC)O1 -3.82%
COc1cc(NS(=O)(=O)c2ccc(NS(=O)(=O)c3ccc(C)cc3)cc2)nc(OC)n1 12.1%
